{
  "source": "PubChem BioAssay AID2283220",
  "about": "(EPA ToxCast)",
  "note": "Records with an inconclusive call do not appear. Calls of active or inactive are those of the source. The calls were made as follows: active = hit-call score of the fitted dose curve at least 0.9, where 1 is the maximum; inconclusive = response in the unintended direction; inactive = score below 0.9.",
  "data": [
    {"biological_target": "human Serum/Glucocorticoid Regulated Kinase 1 (SGK1), SGK1 (gene 6446) (UniProt O00141)", "sequence (O00141 whole entry, looked up)": "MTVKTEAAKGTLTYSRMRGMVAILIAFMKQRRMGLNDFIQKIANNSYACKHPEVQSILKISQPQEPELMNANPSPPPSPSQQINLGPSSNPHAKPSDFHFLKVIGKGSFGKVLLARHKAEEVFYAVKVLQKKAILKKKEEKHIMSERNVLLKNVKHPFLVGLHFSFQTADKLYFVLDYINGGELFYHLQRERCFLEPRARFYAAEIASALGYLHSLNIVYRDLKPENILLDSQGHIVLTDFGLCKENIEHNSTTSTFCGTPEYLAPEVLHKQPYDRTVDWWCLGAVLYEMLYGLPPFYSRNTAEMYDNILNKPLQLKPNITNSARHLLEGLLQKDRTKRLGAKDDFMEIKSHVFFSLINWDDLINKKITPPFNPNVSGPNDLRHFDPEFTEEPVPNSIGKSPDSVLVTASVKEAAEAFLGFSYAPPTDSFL", "experiment": "NVS_ENZ_hSGK1: NovaScreen (NVS) Enzymatic Assay for human Serum/Glucocorticoid Regulated Kinase 1 (SGK1)", "procedure": "NVS_ENZ_hSGK1 is a biochemical, single-readout assay that uses extracted gene-proteins in a cell-free assay. Measurements were taken 1 hour after chemical dosing in a 96-well plate.NVS_ENZ_hSGK1 is one of one assay component(s) measured or calculated from the NVS_ENZ_hSGK1 assay. It is designed to make measurements of enzyme activity, a form of enzyme reporter, as detected with fluorescence intensity signals by Fluorescence and electrophoretic mobility shift technology.Data from the assay component NVS_ENZ_hSGK1 was analyzed into 1 assay endpoint. This assay endpoint, NVS_ENZ_hSGK1, was analyzed in the positive analysis fitting direction relative to DMSO as the negative control and baseline of activity. Using a type of enzyme reporter, loss-of-signal activity can be used to understand changes in the enzymatic activity as they relate to the gene SGK1. Furthermore, this assay endpoint can be referred to as a primary readout, because this assay has produced […] where this one serves a enzymatic activity function. To generalize the intended target to other relatable targets, this assay endpoint is annotated to the kinase intended target family, where the subfamily is serine/threonine kinase.\nBinding assays used specific radioligands (tritiated, iodinated) with non-radioactive competitive displacement ligands in agonist or antagonist protocols (as indicated) and various reference compounds and inhibitors to titrate specific binding to receptors and transporters. Most enzyme assays (CYPs, kinases, phosphatases, proteases, HDACs) used recombinant protein and specific substrates (fluorescence mostly, some colorimetric and radioactive) and inhibitors, followed by a biochemical separation of substrate and product. All assays for the biochemical HTS were initially run in duplicate at a single concentration (10 uM for CYP450 assays and 25 uM for all others). Assay-chemical combinations meeting a pre-defined threshold (e.g., 30% inhibition and other criteria defined below) were then run in singleton concentration-response format with maximum concentration of 20 uM for CYPs and 50 uM for all others. Each assay was run with positive and negative controls, and concurrent controls on every plate. The follow-up (secondary) screen tested active chemical-pairs in concentration series, as well as a few additional assays not tested in the primary screen, some selected negative inactives, and several cases re-run in the concentration series for confirmatory purposes.", "values": [
      {"smiles": "O=S(=O)(O)C(F)(F)C(F)(F)C(F)(F)C(F)(F)C(F)(F)C(F)(F)C(F)(F)C(F)(F)F", "AC50": "26.2 µM (active)"},
      {"smiles": "N#Cc1c(Cl)c(Cl)c(Cl)c(C#N)c1Cl", "AC50": "19.8 µM (active)"},
      {"smiles": "O=C(O)COc1ccc(Cl)cc1Cl", "outcome": "inactive"},
      {"smiles": "CCNc1nc(Cl)nc(NCC)n1", "outcome": "inactive"},
      {"smiles": "O=C(O)C(F)(F)C(F)(F)C(F)(F)C(F)(F)C(F)(F)C(F)(F)C(F)(F)F", "outcome": "inactive"},
      {"smiles": "CNC(=S)S", "outcome": "inactive"},
      {"smiles": "S=C1NCCN1", "outcome": "inactive"},
      {"smiles": "OC(c1ccc(Cl)cc1)(c1ccc(Cl)cc1)C(Cl)(Cl)Cl", "outcome": "inactive"},
      {"smiles": "CC(Oc1cccc(Cl)c1)C(=O)O", "note": "(centres undefined)", "outcome": "inactive"},
      {"smiles": "COC(=O)c1ccccc1S(=O)(=O)NC(=O)N(C)c1nc(C)nc(OC)n1", "outcome": "inactive"},
      {"smiles": "COP(=S)(OC)Oc1ccc([N+](=O)[O-])cc1", "outcome": "inactive"},
      {"smiles": "CCCC(=NOCC)C1=C(O)CC(CC(C)SCC)CC1=O", "note": "(centres undefined)", "outcome": "inactive"},
      {"smiles": "Nc1c(Cl)cc([N+](=O)[O-])cc1Cl", "outcome": "inactive"},
      {"smiles": "CC(C)OC(=O)Nc1cccc(Cl)c1", "outcome": "inactive"}
    ]}
  ]
}
